# Assay results from ChEMBL document CHEMBL1157539, “Thousands of chemical starting points for antimalarial lead identification” (Nature, 2010).
# Key:
# Format in all cases: functional
# [1] = tested on: Plasmodium falciparum; assay: GSK_TCMDC: Inhibition of Plasmodium falciparum 3D7 in whole red blood cells, using parasite LDH activity as an index of growth. Test compounds present at 2uM
# [2] = tested on: Plasmodium falciparum; assay: GSK_TCMDC: Inhibition of Plasmodium falciparum Dd2 in whole red blood cells, using parasite LDH activity as an index of growth. Test compounds present at 2uM
# [3] = tested on: HepG2; assay: GSK_TCMDC: Percent inhibition of human HepG2 cell line. Test compounds present at 10uM.
Structure (SMILES),Inhibition [1],Inhibition [2],Inhibition [3]
Cc1nc(Nc2ccncc2)cc(-c2ccncc2)n1,100%,3%,6%
CCN1CCc2nc3ccccc3c(C(=O)Nc3ccc(C#N)cc3)c2C1,99%,72%,24%
Cc1ccccc1C1CCN(C2CCC(NC(=O)c3ccc(-c4cccs4)s3)CC2)CC1 (centres undefined),100%,54%,58%
COc1ccc2nccc([C@@H](O)CN3CCC(CO)(NCc4cc5ccccc5o4)CC3)c2c1.O=C(O)C(=O)O,85%,7%,12%
Cc1sc(CNCCCNc2cc(=O)c3ccccc3[nH]2)c(I)c1C.Cl,94%,48%,0%
COc1ccc(CNC2CCN(C)CC2)cc1-c1ccc(S(=O)(=O)NCc2ccccc2)c(F)c1.O=C(O)C(F)(F)F,100%,97%,53%
COc1cncc(/C=C/c2cncc(C(=O)NCCc3ccc(Cl)cc3Cl)c2)c1,99%,49%,0%
COc1ccc(Nc2nccc(N3CCC(NC(=O)C(C)c4ccc(Cl)cc4)C3)n2)cc1 (centres undefined),85%,97%,35%
Cc1cc(-c2nc3cncc(-c4cccc(CN5CCCC5Cc5cccnc5)c4)c3n2C)nn1C.O=C(O)C(F)(F)F (centres undefined),83%,73%,0%
Cc1cccc2nc(-c3cccc(-c4ccc(NC(=O)C(C)C(=O)NC(C)C)cc4)c3)[nH]c12 (centres undefined),85%,26%,13%
Cc1cccc2nc(-c3cccc(-c4cccc(NC(=O)c5cccnc5)c4)c3)[nH]c12,100%,56%,28%
COc1cc2c(cc1C(F)(F)F)N(C(=O)Nc1cc(-c3ccncc3)cc(-c3cccnc3)c1)CC2,95%,50%,64%
CN(C)CCc1coc2ccc(C(=O)Nc3ccc(-c4ccc(O)cc4)cc3)cc12,100%,40%,28%
Cc1cnc(N2CCN(CCCN3CCCC3)CC2)nc1Oc1ccc(-n2ccnc2)cc1.O=C(O)C(F)(F)F,99%,82%,12%
Cc1cccc(-c2nn(-c3ccccc3)c3[nH]c(=O)c(CNC4CCCC4)cc23)c1,98%,97%,18%
CCCCN1C(=N)NC(c2ccccc2)(c2ccccc2)C1=O,87%,34%,19%
COc1cc2nc(NCCc3ccccc3)nc(NC(C)c3ccccc3)c2cc1OC (centres undefined),99%,100%,9%
COCCCNC(=O)C1CCN(C(c2ccc(Cl)cc2)c2ccc(Cl)cc2)CC1,91%,63%,5%
